Experimental data reported in PubChem BioAssay AID1259415 (National Center for Advancing Translational Sciences (NCATS), 2018).
About 18,000 (4.4%) of roughly 410,000 compounds were called active. Inconclusive results (about 7%) are left out. The sample holds actives, similar compounds and a random draw of the others, so the mix is not that of the screen. Values without a mark were called inactive. No stated cut-off is given here; in the data, active means activity change below about -60%; inconclusive means no clear call, values can overlap the other calls; inactive means above about -39%.

Assay: qHTS Assay for inhibitors of the human cytomegalovirus (HCMV)
Conditions: HFF cells, HCMV-luciferase reporter, 72 h; at 57.5 µM; stronger effect = lower value
Method in brief: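 Two compound doses tested in HFFs infected with HCMV-luciferase, MOI 1 PFU/cell, 72 h at 37C. Lysate luminescence read with OneGlo; data normalized against buffer-only and 10uM Salinomycin inhibitor controls.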
On the % scale 0 is the no-effect control and ±100 the full control effect.

Row | Structure (SMILES) | activity change, negative = inhibition
1 | CCOc1ccccc1NC(=O)C1=C(C)Nc2ncnn2C1c1ccc(NC(C)=O)cc1 (centres undefined) | 4.88%
2 | COc1cccc(OC)c1C(=O)OCC(=O)/C(C#N)=C(\C)N | -27.5%
3 | CCOC(=O)c1cc(-c2ccccc2)n(CCC(=O)Nc2ccccc2CC)c1C | 30.9%
4 | Cc1cccc(CC(=O)Nc2cccc(-c3cn4cccnc4n3)c2)c1 | 10%
5 | Cc1c(-c2nc(-c3ccc4c(c3)OCO4)no2)nnn1-c1ccc(Br)cc1F | -0.877%
6 | Cc1ccc(-c2nc3cccc(C)n3c2Nc2ccc3c(c2)OCCO3)cc1 | 76%
7 | COc1ccc(Cn2ccnc2SCC(=O)NCc2ccco2)cc1 | -17.3%
8 | CC(C)(C)OC(=O)N1CCC(c2c(C(=O)NCc3ccccn3)cnn2-c2ccc(F)cc2)CC1 | 14.7%
9 | Cc1cc(NS(=O)(=O)c2ccc3oc(=O)c4ncn(C)c4c3c2)ccc1Br | -24.9%
10 | CCN1CCN(c2cc(C)c3cc(NC(=O)c4cc(Cl)ccc4OC)ccc3n2)CC1 | -99.2% (active)
11 | Cc1ccc(C(=O)N/N=C\c2cc(Br)c(Br)o2)cn1 | -32.6%
12 | Cc1ccc(-c2cc(C(=O)Oc3ccccc3Cl)no2)cc1C | 81.2%
13 | CC(=O)N1CCCc2ccc(NS(=O)(=O)c3ccc(F)cc3F)cc21 | 51.5%
14 | Cc1nn(CC(=O)O)c(=O)c2cc3cc(F)ccc3n12 | 31%
15 | ClC1(Cl)CC1CSc1ncn[nH]1 (centres undefined) | 62.8%
16 | CCOC(=O)c1c(C)[nH]c2c1-c1ccccc1C(=O)C2=O | -99.7% (active)
17 | CCOC(=O)c1cccc(NS(=O)(=O)c2cc(-c3cnc(C)o3)ccc2OC)c1 | -8.81%
18 | Cc1noc2ncnc(NCc3ccccc3Cl)c12 | -26.2%
19 | CN(CC(=O)Nc1ccccc1F)S(=O)(=O)c1ccc2c(c1)c(=O)n(C)c(=O)n2C | 3.4%
20 | N#CCC(=O)NC(=O)NCC1CC1 | -12.8%
21 | CCOC(=O)c1cccc(NC(=O)c2ccc(F)cc2F)c1 | 17.1%
22 | O=C(NCCN1CCN(Cc2ccccc2)CC1)c1cc2c(=O)[nH]c3ccccc3c2s1 | -8.01%
23 | O=c1c2ccccc2nc2n1C(CSCc1cccc(C(F)(F)F)c1)CS2 (centres undefined) | -67.5% (active)
24 | O=C(Nc1ccc(CN2CCOCC2)cc1)c1cc(Cl)ccc1Cl | -13.5%
25 | COc1ccccc1OC(C)C(=O)Nc1ccc(S(=O)(=O)Nc2nccs2)cc1 (centres undefined) | -71.4% (active)
26 | COc1ccc(-n2c(SCC(N)=O)nc3c(oc4ccccc43)c2=O)cc1 | -15.1%
27 | O=C(NN1C(=O)C2C3C=CC(C4CC34)C2C1=O)c1ccc(Cl)cc1 (centres undefined) | 11.6%

Row | Structure (SMILES) | activity change, negative = inhibition
28 | Cc1ccc(C)c(NC(=O)c2ccc(OC(=O)c3ccco3)cc2)c1 | 71.3%
29 | COc1cccc(NC(=O)COc2cccnc2[N+](=O)[O-])c1 | 9.93%
30 | CCOc1ccc(C(=O)/C=C/c2cn(CC(O)CN3CCCCCC3)c3ccccc23)cc1 (centres undefined) | -29%
31 | Cc1ccc(CN2COc3cc(C)c4c(oc(=O)c5ccccc54)c3C2)cc1 | 8.87%
32 | Cc1ccc(CCNC(=O)c2ccc3c(c2)nc2n3CCC(C)C2)cc1 (centres undefined) | 14.9%
33 | CCCCN(CC)C(=O)c1c[nH]c2ccc(S(=O)(=O)Nc3cccc(OC)c3)cc2c1=O | 7.97%
34 | CC1C(C)N(C(=O)CCl)c2ccccc2N1C(=O)CCl (centres undefined) | -38.8%
35 | CC(C)=C1N(S(=O)(=O)C(F)(F)F)CCC12CN(C)c1ccccc12 (centres undefined) | -18.4%
36 | Cc1cccc(OCCNC(=S)NC(=O)c2cccnc2)c1 | -37.9%
37 | CCCCOc1ccc(C(=O)Nc2cccc(-c3nc4ccccc4o3)c2C)cc1 | -17.8%
38 | O=C(Cn1cnc2ccccc2c1=O)NNC(=O)c1ccccc1F | -0.88%
39 | COc1ccccc1CCNC(=O)c1cccn1-c1nnc(N2CCCCC2)s1 | -14.3%
40 | CC(=O)/C(=N\Nc1ccc(Cl)cc1Cl)Sc1cccc2cccnc12 | -103% (active)
41 | O=C(CCS(=O)(=O)c1ccccc1)N(Cc1cccnc1)c1nc2c(F)cccc2s1 | 112%
42 | O=C(Nc1cccc(Cl)c1)c1csnn1 | -2.8%
43 | COc1ccc(CNc2c(CO)cnc3c2cnn3C)cc1 | -66.6% (active)
44 | COc1ccc2c(c1)c(=O)c(C(=O)c1ccccc1)cn2CC(=O)Nc1ccc2c(c1)OCCO2 | -4.48%
45 | Fc1ccc(Cn2nnnc2C(c2cccs2)N2CCCCCC2)cc1 (centres undefined) | -74.3% (active)
46 | COc1ccc(C)cc1NC(=O)COCc1cc(-c2cccs2)on1 | -10.8%
47 | COc1ccc(CNC(=O)Cn2nnc(-c3ccc(S(C)(=O)=O)cc3)n2)cc1 | 21.5%
48 | CC1=CC(=Cc2sc3ccccc3[n+]2C)C=C(C)O1 | -100% (active)
49 | CCCCn1c(=O)c2oc3ccccc3c2n(CC(=O)Nc2ccccc2OC)c1=O | 17%
50 | COC(=O)[C@]1(S(=O)(=O)c2ccccc2)C[C@@H]2ON=C(c3ccc(OC)cc3)[C@@H]2C1 | 13.3%
51 | COc1ccc2c(C)c(CCC(=O)NCc3ccc(OC)c(OC)c3)c(=O)oc2c1 | -7.55%
52 | Cc1ccc2nc(/C(C#N)=C\c3ccc(OC(=O)c4cccs4)cc3)[nH]c2c1 | -67.5% (active)
53 | CCc1ccc(CN(Cc2ccco2)C(=O)c2ccccc2Cl)cc1 | 33.9%
54 | CCCCNC(=O)c1nc(C2CCN(S(=O)(=O)c3ccc(F)c(F)c3)CC2)oc1-c1cccc(C(F)(F)F)c1 | 6.36%
